This is a sample that favours compounds with a hit; in the whole collection about 4.8% have one here.
hgDAF12 agonist: H. glycines DAF-12 receptor agonists, primary screen, cell-based, luminescence, HEK293, GAL4 fusion, UAS-luciferase; Nuclear hormone receptor DAF-12 (Heterodera glycines), GAL4 fusion; HEK293 GAL4-hgDAF12 UAS-luciferase reporter, agonist luminescence; normalized to butyrate control; activation, % at 6.8 µM; 1.8% of 370,000 active;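 active = activation above a cutoff set at the mean of all screened compounds plus 3 SD, cut at about 10% in these data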;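 note: 0% = DMSO wells and 100% = sodium butyrate wells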
ssDAF-12 act: S. stercoralis DAF-12 nuclear receptor activators, primary screen, cell-based, luminescence, HEK293, GRIP1 co-expression, lit1-tk-luc; activation, % at 6.8 µM; Nuclear hormone receptor DAF-12 (Strongyloides stercoralis); HEK293 ssDAF-12/GRIP1 lit1-tk-luc reporter; % of 3 µM dafachronic acid response; 1% of 370,000 active;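 active = activation above the mean over all tested compounds plus 3 SD, cut at about 0.9% in these data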;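 note: 0% = DMSO-only wells and 100% = 3 µM delta7-dafachronic acid wells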
SMARCA2 act: SMARCA2 (BRM) function activators, primary screen, cell-based, luminescence, high throughput; activation, % at 9.1 µM; 1% of 370,000 active; MG213 cells, MMTV-luciferase reporter, dexamethasone, overnight; AID 652017, 2013; in the data active = activation above about 7.8%;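 note: 0% = vehicle wells and 100% = reference activator wells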
DAX1 inh-1: DAX1 (NR0B1) inhibitors on StAR promoter, primary screen, cell-based, luminescence, SF-1 (NR5A1), full-length DAX-1 | inhibition, % at 6.8 µM | HEK293T StAR-luciferase reporter, SF-1/DAX-1 repression relief | 1.1% of 370,000 active;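 active = inhibition above the mean over all tested compounds plus 3 SD, cut at about 3.6% in these data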;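 note: 0% = DAX-1 cells with DMSO and 100% = cells lacking DAX-1 with DMSO; higher inhibition means more luminescence from relief of DAX-1 repression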
hcDAF-12 act: H. contortus DAF-12 nuclear receptor activators, primary screen, cell-based, luminescence, HEK293, lit1-tk-luc reporter; 1.4% of 370,000 active; activation, % at 6.8 µM; AID 652067, 2013; HEK293 hcDAF-12 lit1-tk-luc reporter; 0% DMSO, 100% Δ7-dafachronic acid;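 active = activation above the mean of all tested compounds plus 3 SD, cut at about 5.5% in these data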;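 note: 100% = response to 3 µM Δ7-dafachronic acid high control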
DAX1 inh-2: DAX1 (NR0B1) inhibitors, primary screen, cell-based, HEK293, Gal4-DAX1, luciferase luminescence; 0.99% of 340,000 active; inhibition, % at 6.75 µM; HEK293 Gal4-DAX1 luciferase reporter; Nuclear receptor subfamily 0 group B member 1 (Homo sapiens), P51843;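 active = inhibition above the mean over all tested compounds plus 3 SD, cut at about 4.2% in these data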;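 note: 0% = DAX1-transfected cells with DMSO and 100% = empty-vector control cells with DMSO; inhibition shows as a rise in luminescence from relieved DAX1 repression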
Target sequence (P51843 207-470 limits assumed): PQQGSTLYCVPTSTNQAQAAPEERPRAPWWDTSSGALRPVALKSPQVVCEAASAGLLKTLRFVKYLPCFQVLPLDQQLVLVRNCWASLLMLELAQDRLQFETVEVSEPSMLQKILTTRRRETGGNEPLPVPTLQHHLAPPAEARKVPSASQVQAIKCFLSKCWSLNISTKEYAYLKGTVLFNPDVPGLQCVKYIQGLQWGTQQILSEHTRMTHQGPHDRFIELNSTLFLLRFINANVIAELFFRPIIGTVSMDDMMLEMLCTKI
DAX1 inh confirm: DAX1 (NR0B1) inhibitors relieving SF-1 repression, confirmation, cell-based, luminescence, HEK293T, full-length DAX-1, SF-1 activated StAR promoter; shares compounds with DAX1 inh-1; HEK293T StAR-promoter luciferase reporter, SF-1/DAX-1 repression; inhibition, % at 6.8 µM; 87% of 2,400 active; AID 652134, 2013;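 active = inhibition above the average of every tested compound plus 3 SD, cut at about 3.8% in these data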;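 note: 0% = DAX-1 cells with DMSO and 100% = no DAX-1 control cells with DMSO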
SF1 mutant ctr: StAR reporter signal changes without DAX1, counter-screen for DAX1 inhibitor project, cell-based, luminescence, AF-2 mutant SF-1, transactivation; shares compounds with DAX1 inh-1; HEK293 StAR-luciferase, SF-1 AF2 mutant; inhibition, % at 6.8 µM; 78% of 2,400 active;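 active = inhibition above the mean of all tested compounds plus 3 SD, cut at about 3% in these data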;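 note: 0% = DAX-1 transfected cells with DMSO and 100% = cells without DAX-1 with DMSO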
SMARCA2 act conf: SMARCA2 (BRM) function activators, confirmation, cell-based, luminescence, triplicate. AID 652260, 2013. shares compounds with SMARCA2 act. 30% of 3,500 active. MG213 cells, MMTV-luciferase with dexamethasone, overnight; MG213 cells expressing E1A, Rb sequestered; DMSO wells 0%, reference activator 100%. activation, % at 9.1 µM;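 active = activation above its plate's cutoff, the mean activation of tested wells plus 3 SD, cut at about 7.9% in these data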
GAL4-VP16 Luc: GAL4-VP16 luciferase reporter activation, counter-screen for SMARCA2 (BRM) activator project, cell-based, pG5luc, luminescence, high throughput. shares compounds with SMARCA2 act. HEK293 GAL4-VP16 pG5luc reporter; scaled: DMSO wells 0%, SAHA wells 100%. activation, % at 9.1 µM. 41% of 3,500 active. AID 686939, 2013;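 active = activation above the solvent-only control well mean plus 3 SD, averaged across control plates, cut at about 5.2% in these data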
* hit, by the source's call; / = no result shown.

SMILES	hgDAF12 agonist	ssDAF-12 act	SMARCA2 act	DAX1 inh-1	hcDAF-12 act	DAX1 inh-2	DAX1 inh confirm	SF1 mutant ctr	SMARCA2 act conf	GAL4-VP16 Luc
CCc1cccc2c(C(=O)CN3C(=O)NC4(CCCCCC4)C3=O)c[nH]c12	-8	-2	11*	13*	-1	-1	10*	-5	13*	1
CN(C(=O)c1cc2c(=O)n3ccccc3nc2n1C)C1CCCCC1	9	0	8.0*	10*	2	0	12*	6.3*	2	14*
O=C(CSc1nnc2c(n1)[nH]c1ccc(F)cc12)Nc1ccccc1F	-1	-1	0	0	0	-1	/	/	/	/
CCOc1ccc(NC(=S)NCCCc2ccccc2)cc1	2	-1	-1	0	0	0	/	/	/	/
Cc1ccccc1CN1[C@@H](C)[C@H](c2ccccc2)Oc2cccc(NCCc3ccccc3)c2S1(=O)=O	1	-1	-1	-1	0	/	/	/	/	/
CC(C)C[C@H]1COc2cc(NCc3ccc(Cl)c(Cl)c3)ccc2S(=O)(=O)N1	2	-1	-2	0	-1	/	/	/	/	/
O=C(N/N=C/c1ccccc1F)c1csc2c1CCCC2	9	1	12*	4	3	2	/	/	8.6*	10*
O=C(CSc1nnc(NC(=O)c2ccccc2)s1)NCC1CCCO1 (configuration not stated)	7	0	9.4*	6.2*	2	0	4.2*	4.3*	2	6.5*
c1ccc(OCc2nnc3sc(C4COc5ccccc5O4)nn23)cc1 (configuration not stated)	4	-1	9.2*	0	-1	2	/	/	-2	0
CCC(C)N(C(=O)c1oc(=O)c2ccccc2c1-c1ccc(C)cc1)C(C)CC (configuration not stated)	-2	-2	-6	-1	-3	/	/	/	/	/
Cc1cccc(OCCn2c(=O)n(C)c3ccccc32)c1	13*	-1	8.9*	5.8*	3	3	7.2*	4.3*	19*	12*
O=C(O)c1cccc2c1C(=O)N(c1ccccc1)C2	0	-1	3	0	0	0	/	/	/	/
O=C(NC1=NCCS1)c1cccc(Br)c1	11*	0	12*	2	5	7.7*	/	/	17*	7.0*
COC(=O)C1=C(C)N(Cc2ccc(C(F)(F)F)cc2)C(=NCc2ccccc2C(F)(F)F)NC1c1cccc(Cl)c1 (configuration not stated)	6	0	-1	1	1	/	/	/	/	/
